High-throughput results (PubChem BioAssay)
OPRM1-OPRD1 ag: agonists of OPRM1-OPRD1 heterodimerization, primary screen, cell-based, luminescence | cells | activation, % at 9.3 µM | 340,000 tested, 0.3% active | AID 504326, 2011; in the data active means activation above about 18%;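 further: 0% = vehicle-treated cells and 100% = reference agonist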
Target sequence (P35372 whole entry, looked up): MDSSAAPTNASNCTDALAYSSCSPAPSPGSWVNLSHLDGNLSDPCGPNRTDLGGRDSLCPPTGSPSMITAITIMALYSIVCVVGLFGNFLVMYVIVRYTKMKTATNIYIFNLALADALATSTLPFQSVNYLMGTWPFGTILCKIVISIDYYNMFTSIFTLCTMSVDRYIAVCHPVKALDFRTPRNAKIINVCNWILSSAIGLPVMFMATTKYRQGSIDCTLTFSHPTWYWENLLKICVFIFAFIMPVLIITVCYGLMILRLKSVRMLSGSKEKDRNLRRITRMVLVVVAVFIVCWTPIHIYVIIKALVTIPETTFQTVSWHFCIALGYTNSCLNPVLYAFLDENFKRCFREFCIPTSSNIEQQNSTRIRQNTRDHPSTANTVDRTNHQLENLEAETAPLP
Target sequence (P41143 whole entry, looked up): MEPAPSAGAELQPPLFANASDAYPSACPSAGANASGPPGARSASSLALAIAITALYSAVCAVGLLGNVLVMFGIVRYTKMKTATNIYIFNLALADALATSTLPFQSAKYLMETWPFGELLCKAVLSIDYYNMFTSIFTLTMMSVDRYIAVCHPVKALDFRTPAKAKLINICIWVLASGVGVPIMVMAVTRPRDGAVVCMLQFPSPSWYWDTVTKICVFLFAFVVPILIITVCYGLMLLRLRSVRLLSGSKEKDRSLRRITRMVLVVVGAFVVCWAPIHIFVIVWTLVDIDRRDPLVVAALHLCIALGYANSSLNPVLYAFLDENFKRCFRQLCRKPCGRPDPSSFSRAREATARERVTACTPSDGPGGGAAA
HTR5A inv ctr: HTR5A inverse agonists in luminescence cell assay, primary screen, counter-screen for OPRM1-OPRD1 heterodimer inverse agonist project, full-deck HTS; 5-hydroxytryptamine receptor 5A (Homo sapiens), P47898; HTR5A cell line, inverse agonism; inhibition, % at 9.3 µM; 340,000 tested, 0.083% active; in the data active means inhibition mostly above about 23%, no sharp cut-off; inactive means mostly below about 18%;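 further: 0% = cells with DMSO and 100% = no-cell wells with DMSO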
MOR-DOR inv ag: inverse agonists of MOR-DOR heterodimerization, primary screen, cell-based, luminescence; inhibition, % at 9.3 µM; cell-based MOR-DOR heterodimer luminescence, inverse agonism; AID 504357, 2011; 340,000 tested, 0.21% active; in the data active means inhibition above about 22%, passing the limit was not always enough;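 further: 0% = cells with DMSO and 100% = wells without cells with DMSO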
HTR5A ag: HTR5A agonists in luminescence cell assay, primary screen, counter-screen for OPRM1-OPRD1 heterodimer agonist project, full-deck HTS | 5-hydroxytryptamine receptor 5A (Homo sapiens), P47898 | cell-based | activation, % at 9.3 µM | 340,000 tested, 0.61% active | AID 504692, 2011; in the data active means activation mostly above about 9.5%, no sharp cut-off; inactive means mostly below about 7.6%;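 further: 0% = cells with vehicle only and 100% = reference agonist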
An asterisk follows results filed as active. Shown are actives, neighbours in structure and some others; about 1.1% of the full set was active somewhere.

For CN1CCN(C(=O)c2cc(COc3ccccc3)on2)[C@@H](c2ccccc2)C1 the results were OPRM1-OPRD1 ag 0, HTR5A inv ctr -17, MOR-DOR inv ag 1 and HTR5A ag 9.5*.
`O=C(Nc1cccnc1)c1cc(-c2cccc(Br)c2)nc2ccccc12` gave OPRM1-OPRD1 ag 10, HTR5A inv ctr -7, MOR-DOR inv ag -51 and HTR5A ag 13*.
`Cc1ccc2c(c1)C(=O)C(=O)N2CCCOc1ccccc1C` gave OPRM1-OPRD1 ag -4, HTR5A inv ctr -13, MOR-DOR inv ag 19 and HTR5A ag 4.
`COc1cc(C(=O)OCC(=O)c2ccc(S(=O)(=O)N3CCCCC3)cc2)cc(OC)c1OC` gave OPRM1-OPRD1 ag -8, HTR5A inv ctr 1, MOR-DOR inv ag 31 and HTR5A ag -3.
Screening O=C(NCCc1ccc(Cl)cc1)c1ccc2nc(N3CCOCC3)sc2c1 returned OPRM1-OPRD1 ag -3, HTR5A inv ctr -19, MOR-DOR inv ag 18 and HTR5A ag 7.
Screening Oc1cccc(Nc2c3ccccc3nc3ccccc23)c1 returned OPRM1-OPRD1 ag -1, HTR5A inv ctr -8, MOR-DOR inv ag 4 and HTR5A ag 2.
`CCC(C)n1c(=O)c(C(=O)Nc2ccccc2S(N)(=O)=O)c(O)c2ccccc21` (stereo not drawn) gave OPRM1-OPRD1 ag 4, HTR5A inv ctr 8, MOR-DOR inv ag -25 and HTR5A ag 9.0*.
Cc1ncc(CO)c2c1Oc1nc(-c3ccccc3F)nc(SCC(=O)N(C)c3ccccc3)c1C2 was read as OPRM1-OPRD1 ag 20*, HTR5A inv ctr -5, MOR-DOR inv ag -103 and HTR5A ag 12*.
For CCOc1ccc(S(=O)(=O)Nc2ccc(C(=O)NCc3ccncc3)cc2)cc1 the results were OPRM1-OPRD1 ag -1, HTR5A inv ctr 8, MOR-DOR inv ag 3 and HTR5A ag -3.
CCOC(=O)N1CCN(C(=O)c2ccc(CNS(=O)(=O)c3ccc(OC)cc3)cc2)CC1 was read as OPRM1-OPRD1 ag -1, HTR5A inv ctr -4, MOR-DOR inv ag 6 and HTR5A ag 0.
Screening COc1ccc(CNC(=O)COC(=O)/C=C/c2ccc(Cl)cc2)cc1 returned OPRM1-OPRD1 ag -2, HTR5A inv ctr 10, MOR-DOR inv ag 11 and HTR5A ag -3.
For CCn1cc(C(=O)NCCCOC(C)C)c(=O)c2cc(S(=O)(=O)N3CCCC3)ccc21 the results were OPRM1-OPRD1 ag -2, HTR5A inv ctr 2, MOR-DOR inv ag 12 and HTR5A ag 6.
`O=C(CN(C(=O)c1ccco1)c1cccc(F)c1)NCc1ccc(F)cc1` gave OPRM1-OPRD1 ag -1, HTR5A inv ctr -27, MOR-DOR inv ag 5 and HTR5A ag 11*.
For CCCNC(=O)CS(=O)(=O)Cc1nc(-c2cccc(OC)c2)oc1C the results were OPRM1-OPRD1 ag 0, HTR5A inv ctr -3, MOR-DOR inv ag -1 and HTR5A ag 13*.
Screening CC(=O)c1cccc(NC(=O)NCc2cccs2)c1 returned OPRM1-OPRD1 ag 0, HTR5A inv ctr -35, MOR-DOR inv ag -1 and HTR5A ag 11*.
Screening COc1ccc2[nH]c3c(c2c1)CCNC3=O returned OPRM1-OPRD1 ag -3, HTR5A inv ctr -8, MOR-DOR inv ag 18 and HTR5A ag -2.
For COc1cccc(N2CCN(C(=S)NCc3ccco3)CC2)c1 the results were OPRM1-OPRD1 ag -2, HTR5A inv ctr -25, MOR-DOR inv ag 9 and HTR5A ag 13*.
For CCOc1cc(/C=C2\C(=O)N(Cc3ccc(C)cc3)C(C)=C2C(=O)OC)ccc1O the results were OPRM1-OPRD1 ag 2, HTR5A inv ctr -40, MOR-DOR inv ag -10 and HTR5A ag 16*.
Screening Cc1ccc(S(=O)(=O)Nc2c(NC3CCCCC3)c3ccccc3oc2=O)cc1 returned OPRM1-OPRD1 ag 0, HTR5A inv ctr 4, MOR-DOR inv ag -1 and HTR5A ag 13*.
`O=C(Nc1cccc(C(F)(F)F)c1)c1sc(Cl)nc1C(F)(F)F` gave OPRM1-OPRD1 ag 4, HTR5A inv ctr -35, MOR-DOR inv ag -18 and HTR5A ag 9.4*.
For CCN(CC(=O)Nc1ccccc1C(F)(F)F)C(=O)Cc1ccccc1 the results were OPRM1-OPRD1 ag -2, HTR5A inv ctr -6, MOR-DOR inv ag 13 and HTR5A ag 2.
COc1cc(C(=O)ON=C2C3CC4CC(C3)CC2C4)cc(OC)c1OC was read as OPRM1-OPRD1 ag 10, HTR5A inv ctr -42, MOR-DOR inv ag -48 and HTR5A ag 12*.
For COc1ccc(C(=O)OCC(=O)c2ccc(S(=O)(=O)N3CCCCC3)cc2)c(OC)c1 the results were OPRM1-OPRD1 ag -1, HTR5A inv ctr 4, MOR-DOR inv ag 9 and HTR5A ag 1.
`CCCCS(=O)(=O)N1CCCC(C(=O)N2CCOCC2)C1` (stereo not drawn) gave OPRM1-OPRD1 ag -2, HTR5A inv ctr -21, MOR-DOR inv ag 11 and HTR5A ag -3.
COc1ccc2c(c1)[nH]c1c(=O)n(/N=C/C3C(C)C=C(C)CC3C)c(=O)[nH]c12 (stereo not drawn) was read as OPRM1-OPRD1 ag 7, HTR5A inv ctr 33, MOR-DOR inv ag -32 and HTR5A ag 0.
For C/C(=N\Nc1nc2ccccc2[nH]1)c1ccccn1 the results were OPRM1-OPRD1 ag -11, HTR5A inv ctr 20, MOR-DOR inv ag 61* and HTR5A ag -8.
Screening Cc1ccc(NC(=O)CSc2nnc(C)c(=O)n2N)cc1Cl returned OPRM1-OPRD1 ag -4, HTR5A inv ctr 4, MOR-DOR inv ag 21 and HTR5A ag 3.
`C=CCn1c(CCn2c3ccccc3c3ccccc32)n[nH]c1=S` gave OPRM1-OPRD1 ag -2, HTR5A inv ctr 24, MOR-DOR inv ag 9 and HTR5A ag 2.
For COc1ccc2sc(-c3ccc(S(C)(=O)=O)cc3)c(C#CCO)c2c1 the results were OPRM1-OPRD1 ag 6, HTR5A inv ctr -30, MOR-DOR inv ag -33 and HTR5A ag 12.
For CCCSC1=C(C#N)C(c2ccc(OC)cc2)C2=C(CC(C)(C)CC2=O)N1 (stereo not drawn) the results were OPRM1-OPRD1 ag -1, HTR5A inv ctr -40, MOR-DOR inv ag 3 and HTR5A ag 11*.
Cc1ccc(S(=O)(=O)/N=C2\C=C(Nc3ccc(O)cc3)C(=O)c3ccccc32)cc1 was read as OPRM1-OPRD1 ag 16, HTR5A inv ctr -7, MOR-DOR inv ag -64 and HTR5A ag 0.
`CSc1nc(NNC=O)cc(Oc2ccc(NC(C)=O)cc2)n1` gave OPRM1-OPRD1 ag -2, HTR5A inv ctr 15, MOR-DOR inv ag 8 and HTR5A ag -4.
`CCCCNc1c(-c2ccc(OC)c(Sc3ccc(OC)cc3)c2)nc2ccccn12` gave OPRM1-OPRD1 ag 11, HTR5A inv ctr -28, MOR-DOR inv ag -64 and HTR5A ag 11*.
COc1ccc(C2/C(=C(\O)c3ccc4c(c3)OCCO4)C(=O)C(=O)N2CCCn2ccnc2)cc1 (stereo not drawn) was read as OPRM1-OPRD1 ag -3, HTR5A inv ctr -2, MOR-DOR inv ag 17 and HTR5A ag 11*.
For O=C1N/C(=C/c2ccsc2)C(=O)N1c1ccccc1 the results were OPRM1-OPRD1 ag 0, HTR5A inv ctr 4, MOR-DOR inv ag 1 and HTR5A ag -2.
